Measurements published in the supplement of paper PMC10849652.
About 7,900 targets were measured; listed, in parts, are those with a hit and a random draw of the rest. About 0.6% of all pairs of compound and target were hits.

Legend:
Assay in all cases: log2 fold change, soluble protein after heating vs DMSO (PISA); higher = thermal stabilisation; K562 cells, 10 uM, 30 min; active = over 0.2 and 3.5 SD of the protein, either way, in both replicates (recomputed)
[1] = compound: C1COCCN1CCN2C3=CC=CC=C3N=C2NC(=O)C4=CC(=CC=C4)[N+](=O)[O-] [IRAK-1-4 Inhibitor I]
How it was run: (§1)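 K562 cells at 2×10^6 cells/mL were treated for 30 min with 10 μM compound, and aliquots were heated for 3 min over 48°C-58°C before pooling. Extraction used PBS with 0.5% NP-40 at 4°C, and soluble protein was the supernatant after 21,000xg for 90 min, measured by TMTpro 16plex LC-MS/MS with channel sums equalised. Thermal stability values, relative to control samples and from duplicates, are log2 fold changes.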

[2] = compound: C=CC(=O)N1CCC[C@@H](n2nc(-c3ccc(Oc4ccccc4)cc3)c3c(N)ncnc32)C1 [ibrutinib]
How it was run: as §1

[3] = compound: CC(=O)c1cnc2ccc(-c3cc(Cl)c(O)c(Cl)c3)nc2c1N[C@H]1CC[C@H](CN(C)C)CC1
How it was run: as §1

[4] = compound: CC(C)(C)Cn1c(N)nc2ccc(-c3[nH]c(C(C)(C)C)nc3-c3ccc(F)cc3)nc21 [ralimetinib]
How it was run: as §1

[5] = compound: CC(C)(O)CC(=O)NCCn1ccc2ncnc(Nc3ccc(Oc4cccc(C(F)(F)F)c4)c(Cl)c3)c21
How it was run: as §1

[6] = compound: CC(C)C1=C2N=C(C=C(N2N=C1)NCC3=CC=CC=C3)NCCCCCCN
How it was run: as §1

[7] = compound: CC(C)C[C@@H](C=O)NC(=O)[C@H](CC(C)C)NC(=O)[C@H](CC(C)C)NC(=O)OCc1ccccc1
How it was run: as §1

[8] = compound: CC(C)N(C[C@H]1O[C@@H](n2cnc3c(N)ncnc32)[C@H](O)[C@@H]1O)[C@H]1C[C@@H](CCc2nc3cc(C(C)(C)C)ccc3[nH]2)C1 [pinometostat]
How it was run: as §1

[9] = compound: CC1=C(C(CC(=O)N1)C2=CC=C(C=C2)C(F)(F)F)C(=O)NC3=C(C=C4C(=C3)C=NN4)F
How it was run: as §1

[10] = compound: CC1=C(C2=C(C=C1)C(=O)C3=CC=CC=C3N2CCCN)C
How it was run: as §1

[11] = compound: CC1=C(C=C(C=C1)NC(=O)C2=CC(=CC=C2)C(C)(C)C#N)NC3=CC4=C(C=C3)N=CN(C4=O)C
How it was run: as §1

[12] = compound: CC1=C(C=C(C=C1)NC(=O)C2=CC(=CC=C2)N(C)C)NC(=O)C3=CC=C(C=C3)O
How it was run: as §1

[13] = compound: CC1=CC=C(C=C1)SC2=C3C=C(SC3=CN=C2)C(=O)N
How it was run: as §1

[14] = compound: CC1=NC(=CC=C1)C2=C(N=C(N2)C(C)(C)C)C3=CC4=NC=CN=C4C=C3
How it was run: as §1

[15] = compound: CCCCN(Cc1ccc(C(=O)NO)cc1)C(=O)Nc1ccccc1 [Nexturastat A]
How it was run: as §1

[16] = compound: CCCS(=O)(=O)Nc1ccc(F)c(C(=O)c2c[nH]c3ncc(-c4ccc(Cl)cc4)cc23)c1F [vemurafenib]
How it was run: as §1

[17] = compound: CCCS(=O)(=O)Nc1ccc(F)c(C(=O)c2c[nH]c3ncc(Cl)cc23)c1F
How it was run: as §1

[18] = compound: CCCc1cc(C)[nH]c(=O)c1CNC(=O)c1cc(-c2ccnc(N3CCN(C)CC3)c2)cc2c1cnn2C(C)C
How it was run: as §1

[19] = compound: CCN(CC)Cc1ccc2cc(COC(=O)Nc3ccc(C(=O)NO)cc3)ccc2c1 [givinostat]
How it was run: as §1

[20] = compound: CCN(CCCOc1ccc2c(Nc3cc(CC(=O)Nc4cccc(F)c4)[nH]n3)ncnc2c1)CCOP(=O)(O)O [barasertib]
How it was run: as §1

Measured: log2 fold change

NOB1 (UniProt Q9ULX3)
Chain of UniProt Q9ULX3 (Q9ULX3 whole entry, looked up): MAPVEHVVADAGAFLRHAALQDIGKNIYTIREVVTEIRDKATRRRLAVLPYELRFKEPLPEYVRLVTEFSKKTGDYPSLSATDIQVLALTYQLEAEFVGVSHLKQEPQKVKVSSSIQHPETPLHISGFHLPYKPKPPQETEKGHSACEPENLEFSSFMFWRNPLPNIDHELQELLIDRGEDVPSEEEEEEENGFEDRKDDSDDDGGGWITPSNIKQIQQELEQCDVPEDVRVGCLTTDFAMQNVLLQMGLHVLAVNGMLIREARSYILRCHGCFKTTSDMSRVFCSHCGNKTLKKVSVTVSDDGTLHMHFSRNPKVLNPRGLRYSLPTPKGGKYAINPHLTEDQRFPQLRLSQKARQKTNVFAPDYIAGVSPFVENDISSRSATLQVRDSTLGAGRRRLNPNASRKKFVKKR
inactive: [1] -0.062 | [2] -0.025 | [3] -0.083 | [5] -0.033 | [6] -0.15 | [7] 0.053 | [8] 0.068 | [9] 0.047 | [10] -0.031 | [11] 0.039 | [12] 0.047 | [13] 0.012 | [14] 0.027 | [15] 0.034 | [16] 0.055 | [17] 0.031 | [18] 0.182 | [19] 0.055 | [20] 0.041
active: [4] 0.288

NUP98 (UniProt P52948)
inactive: [1] -0.021 | [2] -0.048 | [3] -0.146 | [4] 0.04 | [5] 0 | [6] -0.071 | [7] 0.041 | [8] 0.03 | [9] -0.019 | [10] 0.013 | [11] -0.042 | [12] 0.064 | [13] -0.003 | [14] 0.031 | [15] 0.061 | [16] 0.037 | [17] 0.068 | [18] 0.036 | [19] 0.081 | [20] 0.037

MRPS35 (UniProt P82673)
inactive: [1] -0.035 | [2] 0.004 | [3] -0.082 | [4] -0.035 | [5] -0.047 | [6] -0.024 | [7] 0.083 | [8] 0.078 | [9] 0.006 | [10] -0.186 | [11] -0.016 | [12] -0.013 | [13] -0.04 | [14] -0.007 | [15] 0.167 | [16] -0.063 | [17] -0.022 | [18] 0.149 | [19] 0.017 | [20] -0.034

MRPS22 (UniProt P82650)
inactive: [1] -0.027 | [2] 0.051 | [3] -0.02 | [4] 0.017 | [5] -0.102 | [6] -0.11 | [7] 0.04 | [8] 0.007 | [9] -0.013 | [10] -0.175 | [11] 0.041 | [12] -0.029 | [13] 0.022 | [14] -0.018 | [15] 0.092 | [16] -0.024 | [17] 0.037 | [18] 0.049 | [19] 0.032 | [20] -0.055

OXR1 (UniProt Q8N573)
inactive: [1] 0.048 | [2] 0.016 | [3] -0.002 | [4] -0.019 | [5] -0.035 | [6] -0.077 | [7] -0.004 | [8] 0.023 | [9] -0.008 | [10] 0.009 | [11] 0.005 | [12] -0.003 | [13] 0.005 | [14] 0.052 | [15] -0.025 | [16] 0.023 | [17] -0.013 | [18] -0.062 | [19] 0.012 | [20] 0.027

MTMR14 (UniProt Q8NCE2)
Chain of UniProt Q8NCE2 (Q8NCE2 whole entry, looked up): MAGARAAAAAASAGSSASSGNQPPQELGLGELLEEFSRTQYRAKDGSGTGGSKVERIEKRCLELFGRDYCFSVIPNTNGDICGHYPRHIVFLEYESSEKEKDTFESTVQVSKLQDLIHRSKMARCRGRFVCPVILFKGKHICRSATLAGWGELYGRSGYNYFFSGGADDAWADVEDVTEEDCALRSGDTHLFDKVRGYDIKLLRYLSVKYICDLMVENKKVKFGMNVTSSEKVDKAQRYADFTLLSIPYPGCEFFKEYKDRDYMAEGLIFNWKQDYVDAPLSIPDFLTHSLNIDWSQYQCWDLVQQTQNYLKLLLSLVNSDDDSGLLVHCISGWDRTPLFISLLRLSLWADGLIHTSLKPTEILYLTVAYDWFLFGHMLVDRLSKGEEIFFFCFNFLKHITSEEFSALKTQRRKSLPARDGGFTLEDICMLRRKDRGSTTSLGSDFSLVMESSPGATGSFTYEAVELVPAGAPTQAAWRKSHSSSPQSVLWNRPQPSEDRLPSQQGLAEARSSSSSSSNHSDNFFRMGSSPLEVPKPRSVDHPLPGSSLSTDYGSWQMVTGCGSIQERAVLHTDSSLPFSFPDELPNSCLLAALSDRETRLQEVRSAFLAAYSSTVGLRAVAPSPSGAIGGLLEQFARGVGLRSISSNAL
inactive: [1] 0.027 | [2] -0.069 | [3] -0.015 | [4] 0.004 | [5] 0.028 | [6] -0.04 | [7] -0.004 | [8] -0.041 | [9] 0.06 | [10] -0.029 | [11] -0.009 | [12] -0.048 | [13] -0.004 | [14] 0.02 | [15] 0.028 | [16] -0.02 | [17] 0.071 | [18] -0.016 | [19] 0.061 | [20] 0.019

NA, A0A2R8Y3M9
inactive: [1] 0.087 | [2] 0.215 | [3] -0.207 | [4] -0.08 | [7] 0.056 | [8] -0.001 | [9] 0.253 | [11] -0.126 | [12] 0.546 | [13] 0.225 | [14] 0.178 | [17] -0.086 | [20] -0.138

NUMBL (UniProt Q9Y6R0)
Chain of UniProt Q9Y6R0 (Q9Y6R0 whole entry, looked up): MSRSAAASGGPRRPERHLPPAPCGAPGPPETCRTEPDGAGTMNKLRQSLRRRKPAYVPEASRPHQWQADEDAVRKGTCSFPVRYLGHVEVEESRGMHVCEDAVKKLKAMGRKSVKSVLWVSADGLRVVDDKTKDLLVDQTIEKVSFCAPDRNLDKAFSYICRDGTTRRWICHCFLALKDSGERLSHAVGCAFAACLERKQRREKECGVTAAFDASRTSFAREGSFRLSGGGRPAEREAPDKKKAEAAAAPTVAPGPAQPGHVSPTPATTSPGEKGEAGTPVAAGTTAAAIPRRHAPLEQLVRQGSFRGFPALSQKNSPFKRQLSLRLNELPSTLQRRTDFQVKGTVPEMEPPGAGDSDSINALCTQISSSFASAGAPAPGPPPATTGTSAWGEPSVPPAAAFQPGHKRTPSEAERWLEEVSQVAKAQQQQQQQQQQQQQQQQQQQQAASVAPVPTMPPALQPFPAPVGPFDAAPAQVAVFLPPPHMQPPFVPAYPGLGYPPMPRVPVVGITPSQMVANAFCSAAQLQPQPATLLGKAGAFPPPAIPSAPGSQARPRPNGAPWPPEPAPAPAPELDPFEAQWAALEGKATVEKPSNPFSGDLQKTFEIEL
inactive: [1] 0.144 | [2] -0.032 | [4] -0.032 | [5] 0.044 | [6] -0.026 | [7] 0.162 | [8] 0.111 | [9] -0.024 | [11] 0.011 | [12] -0.045 | [13] -0.018 | [14] -0.081 | [15] 0.121 | [16] -0.144 | [17] -0.005 | [18] 0.249 | [19] 0 | [20] 0.069
active: [3] -0.349

NAGPA (UniProt Q9UK23)
Chain of UniProt Q9UK23 (Q9UK23 whole entry, looked up): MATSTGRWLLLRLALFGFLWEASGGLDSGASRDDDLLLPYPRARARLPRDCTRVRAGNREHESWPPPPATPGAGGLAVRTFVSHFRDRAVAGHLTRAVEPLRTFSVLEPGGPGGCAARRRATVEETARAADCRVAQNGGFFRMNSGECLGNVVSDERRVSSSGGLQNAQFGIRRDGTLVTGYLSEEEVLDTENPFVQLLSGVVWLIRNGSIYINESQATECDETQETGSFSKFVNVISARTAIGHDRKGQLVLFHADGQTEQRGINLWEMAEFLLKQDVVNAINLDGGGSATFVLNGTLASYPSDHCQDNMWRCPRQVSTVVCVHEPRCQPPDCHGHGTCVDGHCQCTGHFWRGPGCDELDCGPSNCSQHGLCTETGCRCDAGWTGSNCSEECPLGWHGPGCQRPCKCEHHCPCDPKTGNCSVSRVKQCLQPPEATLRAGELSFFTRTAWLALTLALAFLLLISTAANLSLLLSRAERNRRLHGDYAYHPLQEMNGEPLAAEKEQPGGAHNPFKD
inactive: [1] -0.078 | [2] 0.228 | [3] -0.014 | [5] 0.03 | [6] 0.112 | [8] 0.052 | [9] 0.083 | [10] -0.062 | [11] -0.028 | [13] -0.004 | [14] 0.054 | [15] -0.131 | [17] -0.067 | [18] -0.066 | [19] 0.002 | [20] -0.133

MON1B (UniProt Q7L1V2)
Chain of UniProt Q7L1V2 (Q7L1V2 whole entry, looked up): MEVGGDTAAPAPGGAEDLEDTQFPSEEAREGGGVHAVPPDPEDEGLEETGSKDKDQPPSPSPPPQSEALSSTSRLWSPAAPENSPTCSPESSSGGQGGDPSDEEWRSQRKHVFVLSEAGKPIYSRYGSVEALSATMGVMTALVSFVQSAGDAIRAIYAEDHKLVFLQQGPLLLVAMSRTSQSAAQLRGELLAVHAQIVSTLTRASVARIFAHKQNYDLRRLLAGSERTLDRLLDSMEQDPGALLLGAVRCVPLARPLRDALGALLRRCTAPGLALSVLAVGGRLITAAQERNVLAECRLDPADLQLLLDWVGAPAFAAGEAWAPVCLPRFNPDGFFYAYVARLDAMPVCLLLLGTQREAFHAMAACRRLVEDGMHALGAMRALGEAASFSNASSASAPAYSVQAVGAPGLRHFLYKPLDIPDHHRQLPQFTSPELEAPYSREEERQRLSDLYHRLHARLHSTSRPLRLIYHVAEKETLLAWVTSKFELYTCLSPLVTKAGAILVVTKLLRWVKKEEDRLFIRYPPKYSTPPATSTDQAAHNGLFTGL
active: [6] -0.406
inactive: [1] 0.047 | [2] 0.037 | [3] -0.013 | [4] 0.095 | [5] -0.006 | [7] 0 | [8] -0.039 | [9] -0.023 | [10] 0 | [11] 0.064 | [12] -0.003 | [13] 0.071 | [14] 0.019 | [15] -0.058 | [16] -0.005 | [17] 0.032 | [18] -0.036 | [19] 0.024 | [20] 0.005

PAFAH1B2 (UniProt P68402)
Chain of UniProt P68402 (P68402 whole entry, looked up): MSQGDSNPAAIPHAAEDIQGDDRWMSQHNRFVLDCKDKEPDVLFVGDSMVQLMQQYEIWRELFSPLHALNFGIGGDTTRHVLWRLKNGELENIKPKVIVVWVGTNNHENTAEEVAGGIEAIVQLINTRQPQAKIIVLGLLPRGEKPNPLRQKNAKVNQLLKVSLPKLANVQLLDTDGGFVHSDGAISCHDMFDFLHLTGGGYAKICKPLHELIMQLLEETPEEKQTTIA
inactive: [1] 0.013 | [2] 0.017 | [3] -0.016 | [4] 0.038 | [6] 0.012 | [7] -0.033 | [8] 0.016 | [9] 0.027 | [10] 0.005 | [11] 0.064 | [12] 0.005 | [13] -0.106 | [14] -0.046 | [15] -0.157 | [16] 0.083 | [17] -0.135 | [18] -0.355 | [19] 0.042 | [20] 0.046
active: [5] -0.436

OVCA2 (UniProt Q8WZ82)
Chain of UniProt Q8WZ82 (Q8WZ82 whole entry, looked up): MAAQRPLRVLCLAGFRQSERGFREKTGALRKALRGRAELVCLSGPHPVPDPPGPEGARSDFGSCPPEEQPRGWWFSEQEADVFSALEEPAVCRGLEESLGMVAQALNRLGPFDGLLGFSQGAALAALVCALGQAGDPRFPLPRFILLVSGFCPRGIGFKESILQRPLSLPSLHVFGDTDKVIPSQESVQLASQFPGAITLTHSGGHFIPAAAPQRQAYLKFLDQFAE
inactive: [1] -0.087 | [2] 0.023 | [3] -0.019 | [4] -0.1 | [7] 0.095 | [8] 0.021 | [9] 0.044 | [12] -0.132 | [13] 0.013 | [14] 0.086 | [17] -0.048 | [18] -0.305 | [20] 0.06

MMADHC (UniProt Q9H3L0)
Chain of UniProt Q9H3L0 (Q9H3L0 whole entry, looked up): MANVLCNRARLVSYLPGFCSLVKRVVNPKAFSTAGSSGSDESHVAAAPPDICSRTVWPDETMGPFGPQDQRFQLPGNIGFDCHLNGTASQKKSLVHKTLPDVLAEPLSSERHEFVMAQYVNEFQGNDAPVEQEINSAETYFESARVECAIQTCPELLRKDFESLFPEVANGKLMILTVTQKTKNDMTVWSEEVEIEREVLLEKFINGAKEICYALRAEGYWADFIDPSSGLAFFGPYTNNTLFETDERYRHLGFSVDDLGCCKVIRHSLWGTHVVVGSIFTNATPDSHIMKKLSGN
inactive: [1] 0.014 | [2] -0.056 | [3] -0.011 | [4] 0.073 | [6] 0.039 | [7] 0.076 | [8] 0.182 | [9] -0.118 | [10] -0.137 | [12] 0.001 | [13] -0.078 | [14] -0.078 | [16] 0.067 | [17] -0.057 | [18] 0.108 | [19] 0.04 | [20] 0.029

NNMT (UniProt P40261)
Chain of UniProt P40261 (P40261 whole entry, looked up): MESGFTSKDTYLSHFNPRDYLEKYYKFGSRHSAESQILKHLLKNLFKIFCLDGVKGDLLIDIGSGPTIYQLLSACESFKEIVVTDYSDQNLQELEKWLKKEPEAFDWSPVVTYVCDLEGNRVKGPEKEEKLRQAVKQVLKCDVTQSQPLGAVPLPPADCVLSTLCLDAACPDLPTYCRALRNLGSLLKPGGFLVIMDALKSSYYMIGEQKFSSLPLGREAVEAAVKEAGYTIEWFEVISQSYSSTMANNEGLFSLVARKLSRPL
active: [8] 0.276
inactive: [1] 0.035 | [2] 0.06 | [3] -0.028 | [5] -0.026 | [6] -0.026 | [9] -0.002 | [10] -0.006 | [11] 0.038 | [13] 0.012 | [14] 0.039 | [15] -0.082 | [16] 0.011 | [17] -0.001 | [18] -0.093 | [19] -0.076 | [20] -0.04

MRPS12 (UniProt O15235)
inactive: [1] 0.05 | [2] -0.031 | [3] -0.033 | [4] -0.017 | [5] -0.053 | [6] -0.123 | [7] 0.092 | [8] 0.111 | [9] 0.014 | [10] -0.224 | [11] -0.034 | [12] -0.094 | [13] 0.054 | [14] -0.069 | [15] 0.201 | [16] -0.146 | [17] 0.032 | [18] -0.002 | [19] 0.077 | [20] -0.054

NELFCD (UniProt Q8IXH7)
Chain of UniProt Q8IXH7 (Q8IXH7 whole entry, looked up): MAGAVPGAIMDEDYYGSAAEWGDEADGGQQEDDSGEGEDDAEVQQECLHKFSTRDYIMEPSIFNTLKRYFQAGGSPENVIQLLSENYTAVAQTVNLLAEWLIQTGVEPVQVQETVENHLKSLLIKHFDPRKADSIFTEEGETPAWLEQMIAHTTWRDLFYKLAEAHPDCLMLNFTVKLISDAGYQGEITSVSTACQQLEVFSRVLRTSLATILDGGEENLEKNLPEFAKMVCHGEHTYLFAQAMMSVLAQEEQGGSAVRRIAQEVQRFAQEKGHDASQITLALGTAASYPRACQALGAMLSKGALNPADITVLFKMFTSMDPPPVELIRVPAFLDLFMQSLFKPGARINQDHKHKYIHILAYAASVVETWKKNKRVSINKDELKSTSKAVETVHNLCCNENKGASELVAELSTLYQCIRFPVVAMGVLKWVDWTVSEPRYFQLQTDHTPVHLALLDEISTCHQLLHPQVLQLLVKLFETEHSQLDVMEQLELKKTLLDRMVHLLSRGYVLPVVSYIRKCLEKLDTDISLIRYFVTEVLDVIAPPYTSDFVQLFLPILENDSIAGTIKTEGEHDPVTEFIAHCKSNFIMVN
inactive: [1] -0.038 | [2] -0.18 | [3] -0.04 | [5] -0.394 | [6] 0.101 | [8] 0.017 | [9] -0.036 | [13] 0.02 | [14] 0.18 | [15] 0.094 | [16] 0.15 | [17] 0.051 | [19] 0.167 | [20] 0

PAFAH2 (UniProt Q99487)
inactive: [1] 0.106 | [2] 0.048 | [3] -0.012 | [4] -0.033 | [6] 0.025 | [7] 0.007 | [8] -0.011 | [10] 0.02 | [11] -0.09 | [12] 0.006 | [13] 0.019 | [14] -0.038 | [16] 0.093 | [17] -0.015 | [19] 0.059 | [20] -0.044

MRFAP1 (UniProt Q9Y605)
Chain of UniProt Q9Y605 (Q9Y605 whole entry, looked up): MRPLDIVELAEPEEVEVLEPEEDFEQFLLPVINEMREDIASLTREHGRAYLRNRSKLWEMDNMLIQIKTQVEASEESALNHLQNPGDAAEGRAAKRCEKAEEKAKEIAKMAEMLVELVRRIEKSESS
inactive: [1] 0.218 | [2] -0.017 | [3] 0.206 | [4] -0.022 | [6] -0.056 | [7] 0.437 | [8] -0.016 | [9] 0.28 | [10] -0.339 | [11] -0.073 | [12] -0.011 | [13] 0.101 | [14] -0.045 | [16] -0.148 | [17] 0.046 | [18] 0.009 | [19] 0.017 | [20] 0.036
